HT1080NT lethal: kills 2HG-producing HT-1080-NT fibrosarcoma cells | 360,000 tested, 1.6% active | HT-1080-NT fibrosarcoma viability, CellTiter-Glo ATP luminescence, 48 h | Potency, µM (titrated, usually from 46.1 µM), for inactives: top-dose activity, negative = less viability, hits mostly cytotoxic | AID 686970;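 also: NT is the 2HG producing partner of a matched IDH1 knockdown line; potency is read from the fitted curve at half-maximal effect; 0% = DMSO-treated cells and -100% = media-only wells without cells; nearly all actives have a fitted effect of over 55% in size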
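A 48-hour cytotoxicity screen used HT-1080-NT cells plated 2 hours before compound delivery. ATP-based CellTiter-Glo luminescence measured viability, normalized to DMSO and no-cell controls.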
DT40 TDP1 no CPT: qHTS for Inhibitors of human tyrosyl-DNA phosphodiesterase 1 (TDP1): qHTS in cells in absence of CPT | DT40 Tdp1-/- hTDP1 cells, no CPT, ATP luminescence, 48 h | Potency, µM (doses to about 46.2 µM), without a hit: at the highest dose activity change, negative = growth inhibition, usual class: inhibitors | 420,000 tested, 15% active | AID 686978, 2013; also: potency is read from the fitted curve at half-maximal effect; nearly all actives have a fitted effect of over 55% in size
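Camptothecin absent (DMSO only). Human TDP1-complemented DT40 knockout cells, 400 cells/well, 37 °C for minimum 48 hr; ATP measured via CellTiter-Glo, 30 min dark incubation, luminescence.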
DT40 TDP1 CPT: DT40-hTDP1 cell growth loss with CPT; chicken DT40 Tdp1-/-;hTDP1 cells + 20 nM CPT, ATP luminescence, 48 h; Potency, µM (highest dose often 46.2 µM), for the others: at the top dose activity change, negative = growth inhibition, usual class: inhibitors; 420,000 tested, 12% active; also: potency is read from the fitted curve at half-maximal effect; nearly all actives have a fitted effect of over 55% in size
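Chicken DT40 Tdp1-/- cells complemented with human TDP1, 400 cells/well, exposed to compounds plus 20 nM camptothecin for at least 48 h at 37 C; viability read as ATP content by CellTiter-Glo luminescence.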
HT1080 IDH1KD tx: HT-1080 IDH1 knockdown cell toxicity (counter line); AID 686971; Potency, µM (titrated, usually from 46.1 µM), for the others: at the highest dose activity, negative = toxicity, hits mostly cytotoxic; HT-1080 IDH1 knockdown viability, ATP luminescence, 48 h; 360,000 tested, 2% active;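 also: potency is read from the fitted curve at half-maximal effect; 0% = DMSO wells and -100% = cell-free medium wells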
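Luminescent ATP read-out (CellTiter-Glo, 10 min at room temperature) after 48 h compound exposure at 37 °C gave viability of IDH1-knockdown HT-1080 cells. Activity was normalised to DMSO and cell-free wells, then fitted as concentration-response curves.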
IL-1B inflam inh: inhibitors of inflammasome signaling (IL-1 beta secretion) | THP-1 LPS/ATP IL-1B secretion, AlphaLISA, 16 h; active compounds read low | activity change, % at 57.5 µM | 360,000 tested, 4.7% active | AID 743279; in the data active = activity change below about -50%; inconclusive = mostly about -30% to -49%
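THP-1 cells pretreated 1 hr with compounds (up to 57.5 uM final), then stimulated with LPS (250 ng/mL final) plus ATP (1.25 mM final); secreted IL-1B measured by AlphaLISA after 16 hr, decreased signal indicating inhibition.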
* = called active by the depositor; ? = inconclusive; / = no result given; [ ] = remark or other dose. Hits are enriched below; roughly 19% of the tested compounds scored in any of these assays. Unless noted, calls follow the shape of the dose curve; as a rule, active = well fitted curve in the direction sought with a large enough effect; inconclusive = small, poorly fitted or top-dose-only effect, or another doubt; inactive = no such curve, though single readings can be large; an effect the other way counts as inactive or inconclusive. Unless noted, % is scaled to controls: 0 for no effect and ±100 for the full control effect.

SMILES | HT1080NT lethal | DT40 TDP1 no CPT | DT40 TDP1 CPT | HT1080 IDH1KD tx | IL-1B inflam inh
CCOC(=O)c1ccccc1NC(=O)C1CCN(c2ncnc3sc(C)c(C)c23)CC1 | -5.4% | ? | 23.1µM* | -5.5% | 53.8
CCc1c(C)nc2ncnn2c1NCCc1ccc(Cl)cc1 | -29.3% | 9.2µM* | 16.4µM* | -14.3% | -19.5
COc1ccc(NC(=O)C(C2CC2)n2c(=O)c(-c3cc4ccccc4[nH]3)nc3ccccc32)cc1 (stereo unspecified) | ? | ? | 29.1µM* | 14.6µM* | ?
Cc1cc(C)nc(N2CCC(C(=O)NNC(=O)c3ccc(Cl)cc3)CC2)n1 | 29.2% | -1.6% | -16.8% | 3.2% | -8.2
CCNc1nc(NCC)nc(N(CC)C(N)=S)n1 | 7.9% | 3.2% | 2.7% | 13.0% | 10.8
CCOC(=O)[C@@H]1[C@H]2COc3ccc(Br)cc3[C@@H]2N2C(=O)N(c3ccc(F)cc3)C(=O)[C@@]12C | -6.9% | ? | ? | 2.6% | 11.9
COC(=O)C1=C(C)Nc2ncnn2C1c1ccc(OC(=O)c2ccccc2)cc1 (stereo unspecified) | -3.1% | ? | 8.2µM* | -10.1% | 14.1
CCN(CC)C(=O)CSc1nc2ncc(Br)cc2[nH]1 | 24.0% | 4.3% | -110.4% | 15.6% | -7.6
Cc1ccc(C(=O)NNC(=O)c2ccc(S(=O)(=O)N3CCCCC3)cc2)cc1 | -0.1% | 23.1µM* | 5.17µM* | ? | 10.3
Cc1sc(NC(=O)c2ccccc2)c(C(c2ccc(Cl)cc2)N2CCN(CCO)CC2)c1C (stereo unspecified) | ? | 25.9µM* | 23.1µM* | ? | -65.6*
CCOC(=O)[C@]12CCCC=C1N(Cc1ccc(Cl)cc1Cl)C(=O)[C@H](CC(=O)NCCC(C)C)C2 | ? | 20.6µM* | ? | ? | ?
O=C1N(c2ccccc2)C(c2ccccc2)C12CCCCC2 (stereo unspecified) | 1.4% | ? | ? | 6.6% | 26.8
C[C@@H]1CN([C@@H](C)CO)C(=O)c2cc(NS(C)(=O)=O)ccc2O[C@H]1CN(C)Cc1ccc(Oc2ccccc2)cc1 | -27.3% | ? | ? | -29.6% | ?
COc1cc(/C=N/NC(=O)c2cccs2)ccc1O | 8.4% | 1.2% | -15.0% | -4.7% | 3.6
Cc1cnc(NC(=O)c2cc(S(=O)(=O)N(C)C)ccc2N2CCCC2)s1 | -23.3% | ? | ? | -28.6% | -63.7*
O=C1c2ccccc2C(=O)N1CCC#Cc1ccc2cc(CCCO)oc(=O)c2c1 | 1.4% | -2.4% | -3.0% | 21.9% | -10.5
CC(=O)Nc1ccc(/C=N/NC(=O)c2cc(-c3ccco3)nc3ccccc23)cc1 | -9.7% | ? | -24.0% | -7.6% | 30.2
O=C(NCCCN1CCOCC1)c1ccc(Cl)cc1Cl | -1.3% | 12.4% | 5.5% | 7.2% | -1.5
O=C(NCc1ccccc1Cl)c1ccc2nc([C@H]3C[C@H](O)[C@@H](CO)O3)[nH]c2c1 | 18.4% | -2.8% | -6.9% | 2.2% | 15.0
COc1ccc(NS(=O)(=O)c2ccc(N3CC(O)=C(c4ccccc4)C3=N)cc2)cc1 | -3.9% | 0.0% | 2.2% | 3.4% | 31.2
Cn1c(SCc2cccc(F)c2)nc2c([nH]c3ccccc32)c1=O | / | ? | 7.31µM* | / | /
O=C(c1cc2cc(Br)ccc2s1)N1CCOCC1 | 22.1% | 13.8% | 12.3% | 3.1% | -1.5
Cc1ccc(CN2CC(C(=O)NC3CCCC(C)C3C)CC2=O)cc1 (stereo unspecified) | -4.1%[9.24 µM] | ? | 18.4µM* | -4.2% | -16.6
CCOC(=O)c1c(N)n(-c2ccc(CC)cc2)c2nc3ccccc3nc12 | / | ? | 23.1µM* | / | /
CC[C@]12c3[nH]c4ccccc4c3CCN1C(=O)C(CC(=O)NCCc1ccccn1)C[C@@H]2C(=O)N1CCN(C(=O)c2ccco2)CC1 (stereo partly specified) | ? | 0.7% | -16.6% | -3.9% | 34.3
SMILES | HT1080NT lethal | DT40 TDP1 no CPT | DT40 TDP1 CPT | HT1080 IDH1KD tx | IL-1B inflam inh
O=C1CC(N2CCN(c3nc4ccccc4s3)CC2)C(=O)N1c1cccc(F)c1 (stereo unspecified) | 11.2% | -2.3% | -24.4% | -1.6% | 17.4
COc1ccc(C2C(C(=O)Nc3ccc(C)cc3C)=C(C)Nc3nc(SCc4cccc(C)c4)nn32)c(OC)c1 (stereo unspecified) | / | -10.6% | ? | / | /
CCOc1ccc(Nc2nc(N)nc(CSC(=S)N3CCOCC3)n2)cc1 | -1.4% | 20.6µM* | ? | -13.5% | ?
Cc1c(-c2nsc(NC(=O)c3cccs3)n2)nnn1-c1ccc(F)cc1 | / | -28.3% | ? | / | /
COc1ccccc1OCCCCN1CCN(c2ccccc2OC)CC1 | -15.2% | ? | ? | -11.0% | -5.5
CCOC(=O)C(=CNc1cc(C)nn1-c1ccc(C)cc1)C(=O)OCC | -21.2% | 9.2µM* | 23.1µM* | -13.8% | -8.6
CCOc1ccc(C(=O)Nc2ccc(S(=O)(=O)N(Cc3ccccc3)c3ccccc3)cc2)cc1 | / | 5.17µM* | 5.8µM* | / | /
CCC(=O)Nc1ccc(NC(=O)c2ccco2)cc1 | -22.4% | -22.3% | -11.6% | -1.9% | -13.5
CCOc1ccc(OCc2ccc(C(=O)NCc3ccncc3)o2)cc1 | -15.4% | -29.7% | 16.4µM* | 3.1% | ?
CCOC(=O)C1CCN(C(=O)COc2ccc(S(=O)(=O)NC(C)(C)C)cc2)CC1 | 1.4% | -4.8% | -14.4% | 0.9% | 5.6
CCOC(=O)C1CCN(CC(O)COc2ccc(C(C)(C)C)cc2)CC1 (stereo unspecified) | ? | 16.4µM* | ? | ? | -7.5
O=C(NC(=S)Nc1ccccc1O)c1ccc(Cl)cc1Cl | -7.4% | 29.1µM* | 18.4µM* | ? | -78.4*
CC(Cl)C(=O)c1ccc2c(c1)CCN2C(=O)C1CC1 (stereo unspecified) | -2.8% | ? | ? | -1.2% | -62.7*
O=C1CCCC(=O)C1=Cc1c[nH]c2ccccc12 | -10.6% | ? | -5.8% | -3.1% | -16.9
CC(NC(=O)NC(=O)c1cccc(Cl)c1)c1ccccc1 (stereo unspecified) | 0.0% | ? | 13µM* | 4.2% | 13.8
CC(/C=C/c1ccccc1F)=N\NC(=O)c1ccc(Cl)cc1 | 4.61µM* | 14.6µM* | 14.6µM* | 7.31µM* | 0.0
